Reference: PubChem BioAssay AID1006 (Sanford-Burnham Center for Chemical Genomics, 2008)
“And” between values parts separate entries of the source, which are not always exact repeats. Equal entries are not always repeated. Out of some 200,000 compounds screened, about 3,000 (1.5%) were called active. The full list was thinned out, with actives kept by preference. Values without a mark were called inactive.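 How the source made its calls: active means inhibition above about 50% when tested at 10 µM (limit read from the data); inactive means the rest.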

Target: Luciferin 4-monooxygenase (Photinus pyralis) (UniProt P08659)
Sequence (P08659 whole entry, looked up): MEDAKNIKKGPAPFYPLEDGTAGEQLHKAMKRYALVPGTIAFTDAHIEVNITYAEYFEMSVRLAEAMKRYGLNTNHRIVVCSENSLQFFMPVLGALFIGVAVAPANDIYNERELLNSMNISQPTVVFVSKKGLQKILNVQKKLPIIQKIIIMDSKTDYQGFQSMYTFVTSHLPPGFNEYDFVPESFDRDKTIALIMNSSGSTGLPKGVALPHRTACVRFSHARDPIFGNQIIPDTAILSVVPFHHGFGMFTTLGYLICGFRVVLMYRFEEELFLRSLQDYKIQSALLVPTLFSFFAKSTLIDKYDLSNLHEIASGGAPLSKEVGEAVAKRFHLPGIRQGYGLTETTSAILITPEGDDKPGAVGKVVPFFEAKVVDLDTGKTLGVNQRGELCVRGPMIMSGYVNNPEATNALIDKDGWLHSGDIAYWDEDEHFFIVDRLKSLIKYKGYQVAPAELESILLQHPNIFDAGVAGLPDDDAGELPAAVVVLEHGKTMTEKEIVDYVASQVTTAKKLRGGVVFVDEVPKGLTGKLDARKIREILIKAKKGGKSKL
Experiment: inhibition of purified FLuc reporter enzyme – biochemical, luminescence, ATPLite, artefact control for luciferase-based inhibitor screens, primary screen (AID 1006)
Conditions: ATPLite firefly luciferase biochemical luminescence, 10 min; at 10 µM; active compounds read high

Compound	inhibition
CCc1ccccc1NC(=O)CN(c1ccc(OC)cc1OC)S(=O)(=O)c1ccccc1[N+](=O)[O-]	-10.9%
C/C(=N\Nc1nc2ccccc2[nH]1)c1cccs1	73.6% (active)
c1c2c(cc3sc(N4CCCCC4)nc13)OCCO2	92.9% (active)
COc1cc(OC)cc(-c2nc(=S)n3ccsc3n2)c1	-2.1%
Cc1cccc(/C(N)=N/OC(=O)c2ccccc2Cl)c1	89.7% (active)
O=C(N/N=C/c1coc2ccccc2c1=O)c1cc2ccccc2o1	-6.6%
Cc1ccc(-c2csc(SCC(=O)Nc3cc(C)on3)n2)cc1	-4.8%
COc1ccccc1NC(=O)COC(=O)Cc1ccc(S(=O)(=O)N2CCCCC2)s1	-8.3%
COc1ccc(N(CC(=O)NC2CCCC2)C(=O)CS(=O)CC(=O)Nc2ccc3c(c2)OCO3)cc1 (centres undefined)	-6.6%
CCNS(=O)(=O)c1ccc(NC(=O)c2cncc(Br)c2)cc1	-4.2%
CCOc1cccc(-n2nnnc2-c2ccc(OC)cc2)c1	-0.7%
COCCn1c(C)cc(C2=NNC(=Nc3ccc(F)cc3)SC2)c1C	17.9%
CC(C)n1c(-c2ccncc2)n[nH]c1=S	-5.7%
COc1ccccc1CNC(=O)c1ccc(SC)cc1OC	-4.7%
COc1ccc(NC(=O)Nc2ccc3nc(C)c(C)nc3c2)cc1	-4.8%
COc1ccc(C2Nc3ccccc3C(=O)N2c2ccc(Cl)cc2)cc1Cn1cc([N+](=O)[O-])cn1 (centres undefined)	-5.8%
O=c1oc(-c2ccco2)nc2sc3c(c12)CCCCC3	82.9% (active)
CSc1cc(C)[nH]c(=O)n1	0.8%
O=C(Nc1ccccc1)c1ccc2c(c1)OCO2	34.2%
CC(=O)Nc1ccc(OCCC[n+]2cccc(C(=O)[O-])c2)cc1	-2.9%
C=CCN(CC=C)C(=O)CN1C(=O)c2ccccc2C1=O	-5%
COc1ccc(/C=C/C(=O)N2CCCC2)cc1OC	5.6%
COc1cccc(/C=N/NC(=O)c2cccc([N+](=O)[O-])c2)c1OS(=O)(=O)c1ccc(C)cc1	-9.9%
COc1ccc(C=Nc2cccc3ncccc23)cc1	-0.8%
C=CCNc1scc(-c2ccccc2)[n+]1CC=C	-5.9%

Compound	inhibition
COc1cc(/C=N/NC(=O)c2cc(C)n(-c3ccc(F)cc3)c2C)cc(OC)c1O	5.2%
Cc1ccc(/C=C/C(=O)Nc2cc(S(=O)(=O)N3CCCCCC3)ccc2OCC(F)(F)F)o1	-5.3%
O=c1[nH]c(CCl)nc2cc(-c3ccc(Cl)cc3)sc12	93.3% (active)
CCCCSc1nnc(-c2ccc(C)cc2)o1	50.5% (active)
COc1ccc(/C(N)=N/OC(=O)Cc2ccccc2)cc1	10.9%
N/C(=N\OC(=O)CCc1ccccc1)c1ccc(Cl)cc1	0.8%
Cn1c(=NC(=O)CSCC(=O)N2CCOCC2)sc2ccccc21	-1.3%
O=C(Nc1nnc(Cc2ccc(Cl)cc2)s1)c1cccnc1	7.5%
O=C(NCCc1ccc(F)cc1)c1n[nH]c2ccccc12	14.4%
O=C(C1=C[C@H](C2CC2)C[C@H](OCc2ccc(CO)cc2)O1)N1CCN(Cc2ccccc2)CC1	-13.1%
COc1ccc(-n2cc(CNC3CCOCC3)c(-c3cccc(F)c3)n2)cc1	-2.3%
N/C(=N\OC(=O)N1c2ccccc2Sc2ccccc21)c1ccc(Br)cc1	-3.4%
O=C(Nc1ccc(-c2ccc3nncn3n2)cc1)C1CCCCC1	26.9%
Cc1ccnc(Nc2nc3ccccc3s2)n1	34.9%
CCN(CC)c1ccc([N+](=O)[O-])cc1C(=O)O	-4.3%
CCS(=O)(=O)c1ccc(C(=O)NC)c(Cl)c1Cl	-3.5%
Cc1cccc(OCC(=O)Nc2ccccc2F)c1	6.3%
CN(C(=O)COc1ccccc1)c1nnc(-c2ccncc2)s1	-2.1%
COc1cccc(C(=O)NCCSc2ccc(Br)cc2)c1	2.1%
Cc1ccc(Oc2ccc3c(c2)C(=O)N(c2cccc4cccnc24)C3=O)cc1	-5.2%
CCOC(=O)c1sc(NC(=O)CSc2n[nH]c(CC)n2)nc1C	-4.3%
O=C(CSc1ccccc1)Nc1ccc(C(=O)Nc2cccc(O)c2)cc1	1.9%
CCOC(=O)CN1CCC(c2ccccc2)CC1	-0.7%
COc1ccc(C/C(N)=N/OC(=O)c2ccco2)cc1OC	-2.2%
CC1CN/C(=C\C(=O)c2ccc(Br)cc2)C(=O)N1 (centres undefined)	52.4% (active)

Compound	inhibition
O=C1NC(c2ccccc2)CCC1(Cl)Cl (centres undefined)	-1.3%
COc1ccc(-c2nc3cc([N+](=O)[O-])ccc3o2)cc1OC	2.5%
Cc1ccc(C(=O)Oc2coc(CSc3nnc(NC(=O)c4cccs4)s3)cc2=O)cc1C	-0.1%
NC(=O)Cc1nc2scc(-c3ccc(Cl)cc3)c2c(=O)[nH]1	-1.4%
NC(=O)Nc1ccccc1C(=O)NCCc1ccccc1	2%
Cc1c(C(=O)Nc2ccccc2)sc2nc3n(c(=O)c12)CCCCC3	-3.9%
CNC(=O)c1cc2c(ccc3ccccc32)oc1=N	7.1%
O=C(CSc1nncs1)NC1CCCc2ccccc21 (centres undefined)	-8.5%
CCOc1ccc(NC(=O)c2cc(C)nc3ccccc23)cc1	-2.9%
CCC1C=C(c2ccccc2)C=CN=C1N(CC)CC (centres undefined)	-5%
CN(C)CCCn1c(SCCN2C(=O)c3ccccc3C2=O)nc2ccccc2c1=O	-5.8%
Cn1c(=NC(=O)c2ccco2)sc2cccc(F)c21	59.7% (active)
CCOC(=O)CCCNC(=O)COC(=O)/C=C/c1ccc2c(c1)OCO2	-1.4%
Cc1ccc(-c2nc3ccccc3[nH]2)cc1N	80.7% (active)
Cc1ccc(N2C(=O)C(CC(=O)Nc3cccc(F)c3)N(CCc3ccncc3)C2=O)cc1 (centres undefined)	-0.5%
Cc1cc(C(=O)Cn2cnc3cc([N+](=O)[O-])ccc3c2=O)c(C)n1CC1CCCO1 (centres undefined)	1.6%
CSc1ccccc1-c1nnc(-c2ccc(Cl)cc2)o1	53.8% (active)
Cc1ccnc2nc(C(=O)OCC(=O)N(CC(C)C)CC(C)C)nn12	-5.4%
CCc1ccc2oc(-c3ccc(N)cc3)nc2c1	80.7% (active)
COc1ccc(-c2csc(-c3cccs3)n2)cc1OC	19.9%
O=C(Nc1ccc2nccnc2c1)c1ccco1	13%
COc1ccc(NC(C(=O)Nc2cccc(C(C)=O)c2)c2ccccc2)cc1 (centres undefined)	1.7%
Cc1ccc2c(c1)C(c1ccccc1)N(C(=O)c1ccc(S(=O)(=O)N3CCOCC3)cc1)CC(=O)N2 (centres undefined)	-5.3%
COc1ccc(/C=C/CN2CCCC(C(=O)c3cc(F)ccc3F)C2)cc1 (centres undefined)	-1.7%
C=CCn1c(P(C)(=O)O)nc2ccccc21	-7.9% and -5.5%

Compound	inhibition
Cc1cccc(NC(=O)Nc2ccc3c(c2)OCO3)n1	55% (active)
CC(C)N(Cc1ccccc1)C(=O)COC(=O)c1cnccn1	-3.5%
Cc1cc(C)cc(C(=O)N(CCc2ccccc2)C2=CC3CCC(C2)N3C)c1 (centres undefined)	-2.2%
CCOC(=O)C1(Cc2ccccc2C(F)(F)F)CCN(C(=O)c2cc(C)n(C)n2)CC1	-9.5%
COc1ccc(-n2c(=S)[nH]c3sc4c(c3c2=O)CCc2ccccc2-4)cc1	4.5%
COc1ccc(N=Cc2c(O)[nH]c3ccccc23)cc1OC	6%
O=c1c2ccccc2nc(N/N=C/c2ccccc2)n1O	90.5% (active)
O=C(/C=C/c1ccc2c(c1)OCO2)NCc1cn2cc(Cl)ccc2n1	5.7%
Cc1cccc(-n2ncc3c(N4CCc5ccccc54)ncnc32)c1	17.1%
CCC(C)(NC(=O)c1ccccn1)C(=O)NC1CCCCC1 (centres undefined)	-4.6%
O=C(NCC1CCCO1)C1CCN(C2CCN(C(=O)C3CCCCC3)CC2)CC1 (centres undefined)	-6.8%
c1ccc(-c2[nH]ncc2-c2nc3ccccc3[nH]2)cc1	-8.5%
C=C(C)c1cccc(C(C)(C)NC(=O)NC2CCCC2)c1	-3.3%
COc1ccccc1N=Cc1c(O)c2ccccc2oc1=O	95.4% (active)
Cc1cc(/C=C2/NC(=O)NC2=O)c(C)n1-c1cccnc1	56.5% (active)
Cc1ccc(C2=C/C(=C\c3cccnc3)C(=O)O2)cc1	52.2% (active)
O=C1CC(c2c(F)cccc2Cl)C(n2cncn2)C(O)=C1C1NCCc2ccccc21 (centres undefined)	-4.6%
CCN(CC)S(=O)(=O)c1cc(C(=O)Nc2ccccn2)ccc1C	58% (active)
Cc1cc(OC(=O)c2ccccc2Cl)ccc1N1C(=O)CCC1=O	69% (active)
CCS(=O)(=O)C1=NSC2=NC(=O)/C(=C\c3cc(C)n(-c4cccc(OC)c4)c3C)C(=N)N21	12.2%
O=C1OC(/C=C/c2ccccc2)=NC/1=C/c1ccco1	53.5% (active)
CCn1c(=S)[nH]c2sc3c(c2c1=O)CCCCC3	-1.8%
O=C(CCNS(=O)(=O)c1ccc(Br)s1)NCc1ccccc1Cl	-3.8%
OCCCN1c2ccccc2Nc2nnc(-c3ccccc3)cc21	57.2% (active)
